High-throughput results from PubChem BioAssay.
Rows were chosen to be rich in hits. Some 3.5% of all compounds tested hit in one or more screens of this group.
TEAD-YAP inh: TEAD-YAP interaction inhibition; 640,000 tested, 1.4% active; inhibition, % at 9.12 µM; HEK-TIYL cells, TEAD-Gal4/YAP UAS-luciferase luminescence; in the data active = inhibition above about 32%
MITF primary: blocks human microphthalmia-associated transcription factor; inhibition, % at 2.6 µM; AlphaScreen MITF homodimerization, bead proximity signal; O75030; 650,000 tested, 0.91% active; in the data active = inhibition above about 50%
FBW7 act: human FBW7 E3 ligase activation, primary screen; Q969H0; AlphaScreen FBW7–phospho-cyclin E peptide binding, activator screen; normalized activity (activation), % at 26.1 µM; 650,000 tested, 0.13% active; AID 1259310; in the data active = normalized activity above about 1.9%;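 also: purified mutant Fbw7 with reduced substrate affinity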
GPR151 activ: human GPR151 activation; Q8TDV0; PathHunter beta-arrestin GPR151 cells, luminescence; activation, % at 11.2 µM; 650,000 tested, 1% active; AID 1508602; in the data active = activation above about 4.9%
Target sequence (Q8TDV0 whole entry, looked up): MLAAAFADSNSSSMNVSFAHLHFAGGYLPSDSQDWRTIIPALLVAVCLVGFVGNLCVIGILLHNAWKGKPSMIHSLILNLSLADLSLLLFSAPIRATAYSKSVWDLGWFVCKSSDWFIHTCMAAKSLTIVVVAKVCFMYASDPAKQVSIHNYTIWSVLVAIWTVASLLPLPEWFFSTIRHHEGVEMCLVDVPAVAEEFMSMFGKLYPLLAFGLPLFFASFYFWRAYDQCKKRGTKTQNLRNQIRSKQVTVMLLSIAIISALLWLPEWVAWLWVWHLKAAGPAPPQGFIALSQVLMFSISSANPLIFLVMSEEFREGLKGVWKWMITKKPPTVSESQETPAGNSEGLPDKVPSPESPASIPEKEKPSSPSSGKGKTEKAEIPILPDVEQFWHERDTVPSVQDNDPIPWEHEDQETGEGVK
MITF confirm: confirmation of human MITF inhibitors. shares compounds with MITF primary. inhibition, % at 2.6 µM. 4,700 tested, 16% active. AlphaScreen MITF homodimerization, biotin/His-MITF beads. AID 1259372;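 active = inhibition above a cutoff derived from the DMSO control wells, cut at about 28% in these data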;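 also: inhibitors lower the bead chemiluminescence by keeping MITF from dimerizing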
AS interf DR: counter-screen: compounds optically interfering with AlphaScreen | shares compounds with MITF primary | AlphaScreen optical interference counterscreen, cell-free | IC50, µM | 480 tested, 6% active | AID 1259373; call rule not given here
AS interf ctr: optically interferes with AlphaScreen signal. shares compounds with MITF primary. LysRS AlphaScreen counterscreen, signal interference, triplicate. inhibition, % at 2.6 µM. 4,700 tested, 7.6% active. AID 1259376;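 active = inhibition above a cutoff derived from the DMSO control wells, cut at about 30% in these data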
A number is an active result; . = inactive; / = no result given; ! = a repeat was not active.

SMILES | TEAD-YAP inh | MITF primary | FBW7 act | GPR151 activ | MITF confirm | AS interf ctr | others
O=C(Cc1cn2ccsc2n1)N/N=C/c1ccc([N+](=O)[O-])o1 | . | 70 | . | . | 92 | 40
CC[C@H](C)[C@@H]1NC(=O)[C@H]2CN(C(=O)NCc3ccccc3)CCN2C1=O | . | 74 | . | . | 66 | . | AS interf DR=.
CNC(=O)CCCc1nc(-c2ccc(Cl)cc2)no1 | . | . | . | . | / | /
Cc1cn2c3c(=O)n(C)c(=O)n(C)c3nc2n1CCc1ccccc1 | . | 55.3 | . | . | . | .
O=C(CN1CCCN(CC(=O)NCc2ccccc2)CC1)NCc1ccccc1 | . | 93 | . | . | . | .
CCOc1ccc(/C=N/Nc2snc(SC)c2C#N)cc1 | . | . | . | . | / | /
O=C(c1cccnc1)N1CCN(S(=O)(=O)c2ccccc2[N+](=O)[O-])CC1 | . | . | . | . | / | /
CN(CC(=O)Nc1cccc(F)c1)CC(=O)Nc1ccccc1Oc1ccccc1 | . | 70 | . | . | . | .
CCOC(=O)c1[nH]c(C#N)c(C(=O)OCC)c1C | . | . | . | . | / | /
Cc1ccccc1CN1CCN(S(=O)(=O)c2ccc(Cl)cc2)CC1 | . | 53 | . | . | . | .
CCNCCC1CCC(=O)N1Cc1ccc(C(=O)OCC)o1 (configuration not stated) | . | . | . | . | / | /
COc1ccccc1N1CCN(C(=O)CCS(=O)(=O)c2ccc(C)cc2)CC1 | . | . | . | . | / | /
CCN1C(=O)C(CC(=O)Nc2cccc(C)c2)SC1=Nc1ccc(OC)cc1OC (configuration not stated) | . | 55 | . | . | . | .
O=C(NCc1nnc2n1CCN(Cc1cccc3ccccc13)CC2)c1ccccc1 | . | . | . | . | / | /
CN1CCN(C2CCN(S(=O)(=O)c3ccccc3)CC2)CC1 | . | 59 | . | . | . | .
Cc1ccc(-c2cc(C(=O)Nc3ccccc3Cl)c3ccccc3n2)cc1 | . | . | . | . | / | /
CCCc1nc(SCC(=O)NC(C)(C)C)c2ccccc2n1 | . | 52.9 | . | . | . | .
CC1(C(=O)N/N=C/c2cccnc2)CC1(Cl)Cl (configuration not stated) | . | 60 | . | . | . | .
COc1ccc2cc(C3C(C#N)=C(N)OC4=C3C(=O)CC(C)(C)C4)c(=O)[nH]c2c1 (configuration not stated) | . | . | . | . | / | /
COC(=O)C1Sc2[nH]c(=O)sc2C(c2ccc(OC)cc2)C1C(=O)OC (configuration not stated) | . | 51.5 | . | . | . | .
O=C(Nc1nc(-c2ccc(Cl)c(Cl)c2)cs1)c1ccc(F)cc1 | . | . | . | . | / | /
CCOC(=O)/C=C(\C)Nc1ccc(NC(C)=O)cc1 | . | . | . | . | / | /
CCN1C(=O)NC(c2cc(Br)ccc2OC)C(C(=O)OC)=C1C (configuration not stated) | . | 59 | . | . | . | .
CC(=O)CCc1ccc(OCC(O)CN2CCC(C(N)=O)CC2)cc1 (configuration not stated) | . | . | . | . | / | /
COc1ccc(NC(=O)c2ccc(Oc3ccc(C(F)(F)F)cc3[N+](=O)[O-])c(OC)c2)cc1 | . | . | . | . | / | /
SMILES | TEAD-YAP inh | MITF primary | FBW7 act | GPR151 activ | MITF confirm | AS interf ctr | others
Cc1cccc(C)c1N1CCN(C(=O)c2cc3cc(Br)ccc3oc2=O)CC1 | . | 88 | . | . | . | .
O=C(COC(=O)COc1ccc(Cl)cc1)NCc1ccco1 | . | 52 | . | . | 56 | . | AS interf DR=.
CCOC(=O)C1CCCN(Cc2cccc(C(F)(F)F)c2)C1 (configuration not stated) | . | 52 | . | . | . | .
CCOC(=O)C1(Cc2ccccc2Cl)CCN(C(=O)c2cc[n+]([O-])cc2)CC1 | . | . | . | . | / | /
COc1c(/C=N/NC(=O)c2ccccc2O)sc2ccccc12 | . | . | . | . | / | /
CCOC(=O)C1=C(C)N=c2s/c(=C/c3ccc(N(CC)CC)cc3OC)c(=O)n2C1c1cc(OC)c(OC)cc1Br (configuration not stated) | . | . | . | . | / | /
Clc1ccc(OCCOCCn2cncn2)cc1Cl | . | 79.5 | . | . | . | .
O=C(CN1CCN(CC(=O)c2ccco2)CC1)NCc1ccccc1Cl | . | 65.6 | . | . | . | .
O=C(Nc1cc2c3c(c1)C1CCCC1CN3CC1CCCC21)c1ccc(Cl)cc1 (configuration not stated) | . | . | . | . | / | /
COc1ccc(C(C)=O)cc1COC(=O)c1cccc2ccccc12 | . | . | . | . | / | /
Cc1cc(C)n2nc(C(=O)Nc3ccc(Br)c(C)c3)nc2n1 | . | 51 | . | . | . | .
CC1CCC(N2CCN(Cc3cccc(F)c3)CC2)CC1 (configuration not stated) | . | 53.7 | . | . | . | .
CCOC(=O)c1c(C)c(C(=O)NCCc2ccccc2OC)c(C)n1C | . | 55 | . | . | . | .
Cc1ccccc1Cn1c(C)c(CNCCc2cccs2)c(C(=O)O)c1C | . | . | . | . | / | /
COc1ccc(/C=C(/NC(=O)c2ccccc2)C(=O)Nc2ccc(F)cc2)cc1OC | . | 67 | . | . | . | .
NS(=O)(=O)c1ccc(NC(=O)c2cc(-c3ccncc3)nc3ccccc23)cc1 | . | . | . | . | / | /
COc1ccc(-c2cnc(NCc3cccc(OC)c3OC)n2C)cc1 | . | . | . | . | / | /
COCCOC(=O)C1=C(C)NC2=C(C(=O)CC(C)(C)C2)C1c1cccs1 (configuration not stated) | . | . | . | . | / | /
CCc1cccc(C)c1NC(=O)C(C)C | . | . | . | . | / | /
CCCCN(CC)c1ncnc2sc(C)c(C)c12 | . | 51.4 | . | . | . | .
CCC12c3ccccc3C(c3ccccc31)C1C(=O)NC(=O)C12 (configuration not stated) | . | 71 | . | . | 63 | . | AS interf DR=.
COc1cccc(-c2nc(C(N)=O)c3[nH]c(=O)n(-c4cccc(C)c4)c3n2)c1 | . | . | . | . | / | /
COc1cc(OC)cc(C(=O)N2CCN(Cc3ccccc3Cl)CC2)c1 | . | 60 | . | . | . | .
C(=N\Nc1nc(-c2ccccn2)cs1)/c1cccnc1 | . | 52 | . | . | 30 | 54
Clc1cccc(CN2CCN(Cc3ccco3)CC2)c1 | . | 71.7 | . | . | . | .
SMILES | TEAD-YAP inh | MITF primary | FBW7 act | GPR151 activ | MITF confirm | AS interf ctr | others
CCOc1ccc(O)c(/C=N/NC(=O)/C(=C\c2cccs2)NC(=O)c2ccccc2)c1 | . | . | . | . | / | /
O=C(CNCCN1CCOCC1)Nc1ccc(OC(F)(F)F)cc1 | . | 60.0 | . | . | . | .
COC(=O)CN1CCN(Cc2nc3ccccc3[nH]2)CC1 | . | 52 | . | . | . | .
COc1ccccc1C(NC(=O)C1CCCCC1)c1ccc2cccnc2c1O (configuration not stated) | 61 | . | . | . | / | /
COc1ccc(NC(=O)/C=C/c2ccc([N+](=O)[O-])cc2)c(OC)c1 | . | . | . | . | / | /
CCOC(=O)c1cnc(-n2[nH]c(C)c(Cc3ccccc3)c2=O)[nH]c1=O | . | 96.2 | . | . | 87.5 | 100.0
CCOC(=O)c1ccc(NC(=O)CC2C(=O)N(c3ccc(F)cc3)C(=S)N2CCc2ccc(OC)c(OC)c2)cc1 (configuration not stated) | . | 72.2! | . | . | . | .
O=C(NCc1ccccc1)c1ccnc(-c2csc3ccccc23)c1 | . | . | . | . | / | /
COc1cccc(CC(C2CCN(C(=O)CSC)CC2)N(C)Cc2ccccn2)c1 (configuration not stated) | . | 52 | . | . | . | 34
CSc1ccc(CN2CCN(CCO)CC2)cc1 | . | 80 | . | . | . | .
COc1cc2nc(CN3CCCC3c3nccs3)nc(N)c2cc1OC (configuration not stated) | . | 64 | . | . | 61 | 99
COc1ccccc1-c1csc(NC(=O)c2cc(OC)c(OC)c(OC)c2)n1 | . | . | . | . | / | /
COc1cc(OC)cc(C(=O)N2CCN(Cc3ccc(Cl)cc3)CC2)c1 | . | 58 | . | . | . | .
O=C(CN1CCN(Cc2cn3ccccc3n2)CC1)c1ccco1 | . | 53.5 | . | . | . | .
O=C(CC(=O)c1ccco1)Nc1cc(Cl)ccc1Cl | . | 55.7 | . | . | . | .
